PLCg1 inh – PLC-gamma1 enzyme inhibitors, primary screen, biochemical, fluorescence, purified enzyme. 370,000 tested, 0.84% active. inhibition, % at 12.2 µM. fluorogenic substrate; in the data active = inhibition above about 9.5%
ADAM17 inh – ADAM17 inhibitors, primary screen, biochemical, QFRET; Disintegrin and metalloproteinase domain-containing protein 17 (Homo sapiens), P78536; recombinant ADAM17, EDANS/DABCYL FRET peptide cleavage; 370,000 tested, 0.83% active; inhibition, % at 6.95 µM; AID 720648, 2013;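 active = inhibition above the mean of compounds lying between control limits plus 3 SD, set per campaign, cut at about 8.5% in these data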;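 note: 0% = DMSO-only wells as the low control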
ADAM10 inh – human ADAM10 inhibitors, primary screen, biochemical, QFRET, HTS; Disintegrin and metalloproteinase domain-containing protein 10 (Homo sapiens), O14672; inhibition, % at 7 µM; recombinant ADAM10, EDANS/DABCYL FRET peptide cleavage, 3 h; 370,000 tested, 0.62% active;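 active = inhibition above a per-campaign cutoff equal to the mean of compounds falling between control-based bounds plus 3 SD, cut at about 20% in these data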;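 note: 0% = DMSO wells while the 100% control is not disclosed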
KLK7 zymogen act – proKLK7 zymogen activators, primary screen, biochemical, fluorescence intensity | Kallikrein-7 (Homo sapiens), P49862 | purified proKLK7, EDANS-DABCYL substrate fluorescence; 100% is mature enzyme control, 0% vehicle | activation, % at 7 µM | AID 652039, 2013 | 370,000 tested, 0.9% active;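 active = activation above the mean of all tested compounds plus 3 SD, computed per campaign excluding outliers beyond control limits, cut at about 13% in these data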
PLC-beta3 inh – human PLC-beta3 inhibitors, primary screen, biochemical, fluorescence | 1-phosphatidylinositol 4,5-bisphosphate phosphodiesterase beta-3 (Homo sapiens), Q01970 | Purified PLC-beta3, fluorogenic substrate | inhibition, % at 12.2 µM | 370,000 tested, 0.18% active; in the data active = inhibition above about 11%;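 note: 0% = median of compound wells on plate and 100% = full blocker control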
ADAM10 confirm – human ADAM10 inhibitors, confirmation, biochemical, QFRET, triplicate. shares compounds with ADAM10 inh. 2,100 tested, 1% active. inhibition, % at 6.95 µM. ADAM10 QFRET peptide cleavage, EDANS fluorescence;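 active = inhibition above about 20% chosen separately for each screening run, limit read from the data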;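 note: 0% = DMSO wells and 100% = marimastat wells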
ADAM17 counter – ADAM17 inhibitors, counter-screen for ADAM10 exosite inhibitor project, biochemical, QFRET, high throughput; inhibition, % at 6.95 µM; ADAM17 QFRET peptide cleavage, EDANS fluorescence; shares compounds with ADAM10 inh; 2,100 tested, 0.5% active;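 active = mean triplicate inhibition above the solvent-only control wells' mean plus 3 SD, cut at about 12% in these data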;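 note: 0% = DMSO wells and 100% = marimastat wells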
Starred values were filed as active, the others as inactive. This is a sample that favours compounds with a hit; in the whole collection about 2.9% have one here.

What do the screens show for `C#CC[N+](C)(C)CCN1C(=O)C2C(c3ccccc3)C=CC(c3ccccc3)C2C1=O` (stereo not given)?
PLCg1 inh: 1.3; ADAM17 inh: 0.4; ADAM10 inh: 2.6; KLK7 zymogen act: 0.0; PLC-beta3 inh: 3.6

What do the screens show for `O=C(NCCOc1ccccc1)c1cccc(S(=O)(=O)N2CCN(Cc3ccccc3)CC2)c1`?
PLCg1 inh: 4.1; ADAM17 inh: 7.4; ADAM10 inh: 23.9*; KLK7 zymogen act: 0.4; PLC-beta3 inh: 5.2; ADAM10 confirm: 3.9; ADAM17 counter: 0.8

What do the screens show for `CCN(CC)CCCNc1oc(-c2ccc(OC)c(OC)c2)nc1C#N`?
PLCg1 inh: -295.4; ADAM17 inh: -205.4; ADAM10 inh: inactive; KLK7 zymogen act: 7.2; PLC-beta3 inh: -386.8

How did COc1ccc(/C=N/NC(=O)c2ccn[nH]2)cc1COc1ccc(Cl)cc1 do in these assays?
PLCg1 inh: 1.1; ADAM17 inh: 6.8; ADAM10 inh: 20.1*; KLK7 zymogen act: -0.4; PLC-beta3 inh: -3.6; ADAM10 confirm: 5.1; ADAM17 counter: 3.1

What do the screens show for `NNC(=O)c1cccc(COc2ccccc2Br)c1`?
PLCg1 inh: 2.8; ADAM17 inh: 4.5; ADAM10 inh: 24.0*; KLK7 zymogen act: -0.1; PLC-beta3 inh: 4.1; ADAM10 confirm: 1.2; ADAM17 counter: 0.5

Results for Cc1ccc(C2(c3ccc(C)cc3)CC2C(=O)Nc2ccc([N+](=O)[O-])cc2O)cc1 (stereo not given) ?
PLCg1 inh: 8.8; ADAM17 inh: 19.3*; ADAM10 inh: 41.5*; KLK7 zymogen act: -0.2; PLC-beta3 inh: 12.5*; ADAM10 confirm: 11.4; ADAM17 counter: 3.5

How did CCN(CC)C(=O)C1=C(C)N(Cc2ccc(F)cc2)C(=O)C(CC(=O)NCCCCc2ccccc2)C1 (stereo not given) do in these assays?
PLCg1 inh: -1.2; ADAM17 inh: 1.0; ADAM10 inh: -23.5; KLK7 zymogen act: -0.2; PLC-beta3 inh: -3.9

What do the screens show for `Cc1ccc(S(=O)(=O)N2CCC(=O)N2)cc1`?
PLCg1 inh: 2.4; ADAM17 inh: 0.1; ADAM10 inh: 27.9*; KLK7 zymogen act: -0.1; PLC-beta3 inh: 1.5; ADAM10 confirm: 12.0; ADAM17 counter: 0.6

What do the screens show for `O=S(=O)(Nc1cccc2cccnc12)c1ccc(S(=O)(=O)N2CCCC2)cc1`?
PLCg1 inh: 4.5; ADAM17 inh: 5.3; ADAM10 inh: 21.5*; KLK7 zymogen act: -0.4; PLC-beta3 inh: -2.2; ADAM10 confirm: 3.4; ADAM17 counter: 1.7

What do the screens show for `O=C(CC(c1ccccc1)c1ccccc1)Nc1ccc(Cl)cn1`?
PLCg1 inh: 9.6*; ADAM17 inh: 13.8*; ADAM10 inh: 22.9*; KLK7 zymogen act: -0.4; PLC-beta3 inh: 2.7; ADAM10 confirm: 1.8; ADAM17 counter: 0.5

What do the screens show for `CCCOC(=O)c1ccc(Oc2c(-c3ccc(O)cc3O)n[nH]c2C)cc1`?
PLCg1 inh: -1.3; ADAM17 inh: 5.8; ADAM10 inh: 22.0*; KLK7 zymogen act: 0.2; PLC-beta3 inh: -2.0; ADAM10 confirm: 2.6; ADAM17 counter: 2.3

What do the screens show for `COc1c(F)c(F)c(C(=O)Nc2ccc(NC(=O)Cc3ccccc3)cc2)c(F)c1F`?
PLCg1 inh: 1.2; ADAM17 inh: -1.5; ADAM10 inh: -4.5; KLK7 zymogen act: 0.1; PLC-beta3 inh: -0.1

Results for Cc1cc(C)nc(NC(=O)c2c(-c3ccccc3Cl)noc2C)c1 ?
PLCg1 inh: -1.6; ADAM17 inh: -1.9; ADAM10 inh: -2.3; KLK7 zymogen act: 0.4; PLC-beta3 inh: 0.7

What do the screens show for `O=C(Cn1cc(C(F)(F)F)cc(Cl)c1=O)NCc1ccc(F)cc1`?
PLCg1 inh: -2.0; ADAM17 inh: -1.8; ADAM10 inh: -4.4; KLK7 zymogen act: 0.1; PLC-beta3 inh: -9.0

Results for CCn1cc(C(=O)O)c(=O)c2cnc(N3CCN(C(=S)NC(=O)c4ccc(F)c(F)c4)CC3)nc21 ?
PLCg1 inh: 3.8; ADAM17 inh: -4.9; ADAM10 inh: 9.4; KLK7 zymogen act: 0.1; PLC-beta3 inh: -8.5

Results for O=C(COc1ccc(F)cc1)N(Cc1ccc(Cl)cc1)C1CCS(=O)(=O)C1 (stereo not given) ?
PLCg1 inh: -0.1; ADAM17 inh: -1.1; ADAM10 inh: -2.7; KLK7 zymogen act: -0.5; PLC-beta3 inh: -2.8

How did CCOC(=O)c1ccc(N2C(=O)c3n[nH]c(-c4ccco4)c3C2c2cccc([N+](=O)[O-])c2)cc1 (stereo not given) do in these assays?
PLCg1 inh: 13.4*; ADAM17 inh: 6.9; ADAM10 inh: 32.8*; KLK7 zymogen act: -0.3; PLC-beta3 inh: 1.9; ADAM10 confirm: 6.2; ADAM17 counter: 1.5

What do the screens show for `O=C(CSc1nnc(COc2ccc(F)cc2)o1)N1c2ccccc2CCc2ccccc21`?
PLCg1 inh: 1.8; ADAM17 inh: 8.0; ADAM10 inh: 20.1*; KLK7 zymogen act: 0.5; PLC-beta3 inh: -2.8; ADAM10 confirm: 6.8; ADAM17 counter: 1.8

How did CC(=O)c1cccc(NC(=O)COC(=O)Cc2ccc(Cl)cc2)c1 do in these assays?
PLCg1 inh: -3.9; ADAM17 inh: -0.6; ADAM10 inh: -3.2; KLK7 zymogen act: 0.6; PLC-beta3 inh: 3.8

How did COc1ccc(CCN=c2c([N+](=O)[O-])nn(-c3cccc(C)c3)n2O)cc1OC do in these assays?
PLCg1 inh: 3.0; ADAM17 inh: -4.1; ADAM10 inh: -7.2; KLK7 zymogen act: 0.0; PLC-beta3 inh: -2.8

Results for O=C(/C=C/c1ccccc1)Nc1ccc(NC(=O)c2cccs2)cc1 ?
PLCg1 inh: 8.2; ADAM17 inh: -1.8; ADAM10 inh: 21.7*; KLK7 zymogen act: 0.6; PLC-beta3 inh: 7.1; ADAM10 confirm: 2.4; ADAM17 counter: 0.5

How did COc1ccc(CNC(=O)c2cccc(S(=O)(=O)N3CCN(c4ccc(F)cc4)CC3)c2)cc1 do in these assays?
PLCg1 inh: 1.0; ADAM17 inh: 7.6; ADAM10 inh: 21.7*; KLK7 zymogen act: 0.6; PLC-beta3 inh: -4.6; ADAM10 confirm: 5.9; ADAM17 counter: 2.0

How did Cc1ccc(NC(=O)N(Cc2cccs2)Cc2cc3cc4c(cc3[nH]c2=O)OCO4)cc1 do in these assays?
PLCg1 inh: -34.1; ADAM17 inh: -8.2; ADAM10 inh: -39.8; KLK7 zymogen act: -1.9; PLC-beta3 inh: -43.3

How did O=S(=O)(c1cccs1)N1CCN(c2ccccn2)CC1 do in these assays?
PLCg1 inh: -0.1; ADAM17 inh: -4.3; ADAM10 inh: -7.9; KLK7 zymogen act: -0.1; PLC-beta3 inh: 1.8

Compound activity: PubChem BioAssay, The Scripps Research Institute Molecular Screening Center
